Here are results for 8 compounds from PubChem BioAssay (NCI).

Some test systems named below: DU-145 prostate; K-562 leukemia; MALME-3M melanoma; MDA-MB-231 breast; RXF 393 renal; SF-268 CNS; SF-295 CNS; SF-539 CNS; UACC-257 melanoma; M14 melanoma; HCT-15 colon; HT29 colon; SNB-75 CNS; SNB-19 CNS; U251 CNS; SK-MEL-5 melanoma; UACC-62 melanoma; LOX IMVI melanoma; SK-MEL-28 melanoma; PC-3 prostate.
Experiment in all cases: NCI-60 one-dose screen, 48 h (100 = growth as untreated, 0 = no growth, -100 = all killed)
Common to all, as to settings: 10 µM unless noted

Compounds without any hit were thinned out: in the full panel of roughly 83,000, 20% have a hit.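 Cell lines were cultured in 96-well plates, exposed to a single compound concentration, and assessed for percent growth 48 hours later.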 Unmarked numbers belong to inactive results. Active and inactive are the calls of the source. How the source made its calls: active means growth percent below 10; inactive means the rest.

For `CCCCn1c(C)nc2ccc(Nc3nc(Cl)nc4nc[nH]c34)cc21`, the growth in the test with DU-145 prostate was 80.3%; in the test with K-562 leukemia, 69.8%; with MALME-3M melanoma it was 78.1%; in the test with MDA-MB-231 breast, 64.8%; with RXF 393 renal, 62.9%; in the test on SF-268 CNS, 76%. In addition, the growth was 76.3% in the test with SF-295 CNS; 79.9% with SF-539 CNS; 92.5% in the test on UACC-257 melanoma; 68.3% in the test with M14 melanoma; 82.6% with HCT-15 colon; 79.9% with HT29 colon. Besides, the growth with SNB-75 CNS was 62.8%; with SNB-19 CNS, 90.5%; in the test with U251 CNS, 74.5%; in the test with SK-MEL-5 melanoma, 63.6%; in the test with UACC-62 melanoma, 69.8%; with LOX IMVI melanoma, 90.2%. In addition, in the test with SK-MEL-28 melanoma, the growth is 94.3%.
Take `CN1CCN(Cc2ccc(NC(=O)c3ccc(C#N)c(C#Cc4cnc(N)c5ncccc45)c3)cc2C(F)(F)F)CC1`: the growth with DU-145 prostate is 28.8%; with K-562 leukemia, -5.03% (active); in the test on MALME-3M melanoma it was -52% (active); with MDA-MB-231 breast it was -2.17% (active); with RXF 393 renal, 41.9%; with SF-268 CNS, 94.1%. Moreover, the growth with SF-295 CNS is 103%; in the test on SF-539 CNS, 54.5%; in the test on UACC-257 melanoma, -20.1% (active); with M14 melanoma, 3.5% (active); in the test with HCT-15 colon it was 1.93% (active); in the test on HT29 colon it was 4.28% (active). For the same compound, the growth in the test on SNB-75 CNS was 112%; in the test with SNB-19 CNS, 115%; in the test with U251 CNS it was 55.6%; in the test with SK-MEL-5 melanoma it was 87%; in the test with UACC-62 melanoma, 58.8%; in the test on LOX IMVI melanoma it was 82.5%.
For `O=C1CC2(O)CSc3nc(=O)cc(n32)N1` (stereo not given), the growth is 115% with DU-145 prostate; 111% in the test on K-562 leukemia; 99.8% with MALME-3M melanoma; 100% in the test on MDA-MB-231 breast; 110% in the test on RXF 393 renal; 112% with SF-268 CNS. For the same compound, the growth in the test on SF-295 CNS is 88.8%; in the test on SF-539 CNS, 104%; in the test on UACC-257 melanoma, 99.2%; in the test with M14 melanoma, 101%; with HCT-15 colon, 96.5%; in the test on HT29 colon, 103%. The growth with SNB-75 CNS was 98.4%; with SNB-19 CNS it was 91.6%; with U251 CNS, 97.2%; in the test on SK-MEL-5 melanoma, 99.5%; with UACC-62 melanoma, 102%; in the test on LOX IMVI melanoma, 103%. The growth in the test with SK-MEL-28 melanoma is 104%.
In the case of `O=C(O)Cn1ccc2ccccc21`, the growth with DU-145 prostate was 119%; in the test on K-562 leukemia it was 93.4%; with MALME-3M melanoma it was 96.7%; in the test with MDA-MB-231 breast it was 88.8%; with RXF 393 renal it was 114%; in the test on SF-268 CNS, 115%. Further, the growth in the test with SF-295 CNS was 113%; with SF-539 CNS, 92.8%; with UACC-257 melanoma it was 113%; in the test with M14 melanoma, 93.2%; with HCT-15 colon, 111%; in the test with HT29 colon, 106%. Moreover, the growth in the test with SNB-75 CNS was 91.1%; in the test on SNB-19 CNS, 98.9%; in the test on U251 CNS, 108%; in the test with SK-MEL-5 melanoma, 98.7%; in the test on UACC-62 melanoma, 104%; in the test on LOX IMVI melanoma, 91.8%. For the same compound, the growth in the test on SK-MEL-28 melanoma was 134%.
As to `COc1ccc(/C(=C\c2cc(OC)c(OC)c(OC)c2)C(=O)N2CCN(c3ccccc3)CC2)cc1O`, the growth in the test with DU-145 prostate is 115%; in the test on K-562 leukemia, 104%; in the test on MALME-3M melanoma it was 104%; in the test with MDA-MB-231 breast it was 95.1%; in the test with RXF 393 renal, 98.2%; with SF-268 CNS, 101%. Besides, the growth in the test with SF-295 CNS is 96.2%; in the test on SF-539 CNS, 92.1%; in the test with UACC-257 melanoma it was 93.1%; in the test on M14 melanoma it was 105%; with HCT-15 colon it was 97.2%; in the test with HT29 colon, 101%. Moreover, the growth in the test on SNB-75 CNS is 77.4%; with SNB-19 CNS, 97.6%; in the test with U251 CNS, 96.3%; in the test on PC-3 prostate, 84.4%; in the test with SK-MEL-5 melanoma, 97.1%; in the test with UACC-62 melanoma, 88.4%. The growth in the test with LOX IMVI melanoma is 94%; in the test with SK-MEL-28 melanoma, 105%.
Take `COc1cccc2nc(Nc3cccc(NC(=O)c4ccc(N5CCN(C)CC5)c(C(F)(F)F)c4)c3)ccc12`: the growth is 29.4% in the test on DU-145 prostate; -49.1% (active) in the test on K-562 leukemia; -10.5% (active) in the test on MALME-3M melanoma; 29.5% in the test with MDA-MB-231 breast; -2.23% (active) with RXF 393 renal; 35.5% in the test on SF-268 CNS. Besides, the growth is -0.464% (active) in the test with SF-295 CNS; -27.9% (active) with SF-539 CNS; -21.9% (active) with UACC-257 melanoma; 10.1% in the test with M14 melanoma; -10.4% (active) in the test on HCT-15 colon; -67.7% (active) in the test on HT29 colon. The growth is -7.68% (active) in the test with SNB-75 CNS; -24.6% (active) in the test with U251 CNS; 22% with PC-3 prostate; 48.8% in the test with SK-MEL-5 melanoma; -38.4% (active) in the test with UACC-62 melanoma; -96.7% (active) with LOX IMVI melanoma.
Turning to `CCSc1ccc([C@@H]2[C@@H](O)C(=O)N2c2cc(OC)c(OC)c(OC)c2)cc1`, the growth is 12.5% in the test with DU-145 prostate; 7.65% (active) with K-562 leukemia; 71% in the test on MALME-3M melanoma; 23.6% with MDA-MB-231 breast; 35.9% in the test on RXF 393 renal; 31.4% in the test on SF-268 CNS. Further, the growth with SF-295 CNS was 18.1%; in the test on SF-539 CNS, 1.7% (active); in the test with UACC-257 melanoma it was 66.5%; with M14 melanoma, 10.4%; with HCT-15 colon, 14.1%; in the test with HT29 colon it was 9.27% (active). The growth in the test on SNB-75 CNS is 85.8%; in the test with U251 CNS, 21%; with PC-3 prostate, 28.1%; in the test on SK-MEL-5 melanoma, 0.317% (active); with UACC-62 melanoma, 40.4%; in the test on LOX IMVI melanoma it was 25.9%. Also, in the test on SK-MEL-28 melanoma, the growth is 71%.
As for `O=C(OCc1ccc2c(Cl)cc(Cl)c(O)c2n1)c1cc2ccccc2[nH]1`, the growth in the test with DU-145 prostate is -94.5% (active); in the test with K-562 leukemia it was -5.38% (active); with MALME-3M melanoma, -77.7% (active); with MDA-MB-231 breast it was -78.3% (active); in the test with RXF 393 renal, -94.9% (active); in the test with SF-268 CNS it was -80.4% (active). Moreover, the growth in the test with SF-295 CNS is 64.3%; in the test with SF-539 CNS, -91.1% (active); in the test on UACC-257 melanoma it was -72.4% (active); with M14 melanoma it was -69.7% (active); in the test with HCT-15 colon it was -50.2% (active); in the test with HT29 colon it was -81.1% (active). Also, the growth with SNB-19 CNS was 34.8%; in the test on U251 CNS, -92.6% (active); with PC-3 prostate it was -79.8% (active); in the test on SK-MEL-5 melanoma, -97.6% (active); in the test on UACC-62 melanoma, -70.7% (active); in the test on LOX IMVI melanoma, -91.2% (active).
